Bioassay records (PubChem BioAssay)
Sampled rows, rich in hits. Any-hit rate of the full collection: about 21%.
NS1 inh = qHTS Assay for Inhibitors of Influenza NS1 Protein Function. Potency, µM (top dose mostly 46.1 µM). hit rate 0.4% among 270,000. AID 2326, 2010; calls by dose curve; also: actives are rising curves; nearly all actives have a fitted effect of over 50% in size
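Recovery from NS1-induced slow growth read by OD600 in budding yeast switched to galactose assay medium (pH 6.0, -URA) at 1:100 dilution. Compound 23 nl per well; the matching strain lacking NS1 serves as control.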
Pf growth 96h = Primary qHTS for delayed death inhibitors of the malarial parasite plastid, 96 hour incubation. AID 504834, 2011. Potency, µM (titrated, usually from 28.7 µM), most hits filed as inhibitors. hit rate 6.9% among 320,000. P. falciparum luciferase reporter growth, 96 h
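Erythrocytes infected with luciferase-expressing P. falciparum were dispensed at 2% hematocrit and 0.05% parasitemia (final), then incubated with compounds 96 hours at 37 C in 5% CO2. Luminescence after detection reagent addition reported growth.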
Pf growth 48h = Primary qHTS for delayed death inhibitors of the malarial parasite plastid, 48 hour incubation; P. falciparum luciferase growth in erythrocytes, 48 h; Potency, µM (doses to about 28.7 µM), actives largely listed as inhibitors; hit rate 5.9% among 310,000; AID 504832, 2011
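In quantitative HTS format, infected erythrocytes bearing luciferase-reporter parasites were treated for a single generation at 37 C. Luminescence after adding detection reagent served as the growth measure.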
Shiga toxin inh = A qHTS for Small Molecule Inhibitors of Shiga Toxin. Vero cells, Shiga toxin protein synthesis inhibition reporter. inhibition, % at 38.7 µM. hit rate 9.2% among 290,000. AID 2315, 2010; in the data active = inhibition mostly above about 28%, no sharp cut-off; inactive = mostly below about 43%
CHX counter = Cycloheximide Counterscreen for Small Molecule Inhibitors of Shiga Toxin | max response, % | AID 2314, 2010 | hit rate 12% among 300,000 | cell reporter, cycloheximide protein synthesis inhibition counterscreen; in the data active = max response mostly above about 13%, no sharp cut-off; inactive = mostly below about 14%; also: read at 38.3 µM for the half of the compounds with a filed dose
Giardia FBPA inh = qHTS Assay for Inhibitors of Fructose-1,6-bisphosphate Aldolase from Giardia Lamblia; hit rate 0.71% among 290,000; purified Giardia FBPA; A8B2U2; Potency, µM (titrated, usually from 59.6 µM), usual class: inhibitors; AID 2451, 2010; also: nearly all actives have a fitted effect of over 55% in size
Target sequence (A8B2U2 whole entry, looked up): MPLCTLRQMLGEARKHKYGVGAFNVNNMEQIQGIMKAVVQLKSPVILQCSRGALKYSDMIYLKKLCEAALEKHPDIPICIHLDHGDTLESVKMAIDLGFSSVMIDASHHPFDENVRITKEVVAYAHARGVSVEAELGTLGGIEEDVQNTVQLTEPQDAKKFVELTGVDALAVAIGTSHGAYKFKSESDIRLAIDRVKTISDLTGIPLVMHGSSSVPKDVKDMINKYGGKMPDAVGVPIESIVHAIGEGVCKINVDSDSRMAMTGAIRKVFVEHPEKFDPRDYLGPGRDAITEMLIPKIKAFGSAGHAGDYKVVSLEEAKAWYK
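Giardia FBPA (40 nM reagent) was preincubated 10 min at RT with compound (up to 57.5 uM final), then substrate plus GAPDH/TPI/NAD/arsenate coupling system with diaphorase/resazurin was added; resorufin fluorescence (525/598 nm) was read after 20 min.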
Numbers stand for hits; i = inactive; ? = inconclusive; nt = no result given; [ ] = dose if it differs, or a comment. Unless noted, calls follow the shape of the dose curve; as a rule, active = well fitted curve in the direction sought with a large enough effect; inconclusive = small, poorly fitted or top-dose-only effect, or another doubt; inactive = no such curve, though single readings can be large; an effect the other way counts as inactive or inconclusive.

SMILES | NS1 inh | Pf growth 96h | Pf growth 48h | Shiga toxin inh | CHX counter | Giardia FBPA inh
O=C(Nc1ccc2c(c1)OCCO2)Nc1ccc2c(c1)OCO2 | nt | i | i | 62.0 | 33.4 | i
CCOc1c(C)cnc2c1c(=O)n(CC(=O)NCC1CCCO1)c(=O)n2C (centres undefined) | nt | i | i | nt | nt | nt
COc1ccc(/C=C/C(=O)CC(=O)/C=C/c2cccc(O)c2OC)cc1O | nt | nt | nt | i | i | i
Cc1ccc(NC(=O)Cc2c[nH]c3ccccc23)cc1S(=O)(=O)N1CCCCCC1 | i | 12µM | 13µM | i | i | i
O=C(Nc1ccccc1)c1cccc(S(=O)(=O)NC2CCCC2)c1 | i | 12µM | i | i | i | nt
Cc1c(C(=O)N(C)C)sc2nc(-c3ccccn3)[nH]c(=O)c12 | i | i | nt | i | i | i
COc1ccccc1N1CCN(C2CCCN(C(=O)CCN3CCCCO3)C2)CC1 (centres undefined) | i | ? | i | i | i | nt
O=C(Nc1ccc2c(c1)CCC2)Nc1ccc2c(c1)OCO2 | nt | i | i | 133.9 | 47.3 | i
COc1ccccc1CNC(=O)Cn1cccc1C(=O)c1ccccc1 | i | i | i | 48 | i | i
CCS(=O)(=O)N1Cc2ccccc2CC1C(=O)Nc1ccc(NC(C)=O)cc1 (centres undefined) | i | nt | i | i | i | i
O=C(NCc1ccco1)c1sc2cc(Cl)ccc2c1Cl | i | i | i | 58 | 34 | i
Cc1nc(-c2nc(-c3c(C(=O)NN)noc3C)cs2)cs1 | nt | i | i | 66 | 28 | i
Cc1csc(NC(=O)CSc2ccccc2F)n1 | nt | i | i | 83.7 | 36.6 | i
Cc1cc(C(=O)N2CCN(C(c3ccccc3)c3ccccc3)CC2)no1 | i | ? | 9.3µM | i | i | i
O=C(Cn1ncc2c([nH]c3ccccc32)c1=O)N1CCN(c2ccc(F)cc2)CC1 | i | i | i | i | i | i
CC1(C(=O)Nc2ccc3c(c2)OCCO3)CC1(Cl)Cl (centres undefined) | i | ? | i | 42.3 | 23.1 | nt
Nc1nc(SCC(=O)O)[nH]c(=O)c1N | i | nt | nt | nt | nt | nt
COc1cc(Br)c(CC(=O)NC2CC2)cc1OC | i | i | i | i | i | i
Cc1ccc(NC(=O)COC(=O)Cc2cccs2)cc1S(=O)(=O)N1CCOCC1 | i | i | i | i | i | nt
O=C(Nc1cc(S(=O)(=O)N2CCOCC2)ccc1N1CCCC1)C1COc2ccccc2O1 (centres undefined) | ? | ? | i | i | i | i
CC1CCCC(C)N1C(=O)CNCc1ccc2c(c1)OCO2 (centres undefined) | i | i | i | i | i | i
COc1ccc(C2=NN(C(N)=S)C(c3ccccc3)C2)cc1 (centres undefined) | nt | i | ? | 51 | 32 | i
CC(=O)N1CCN(C(=O)c2cc3c(s2)CCC(C)C3)CC1 (centres undefined) | nt | i | i | nt | nt | nt
Cc1ccc2oc3nc(C)c(C(=O)O)cc3c(=O)c2c1 | i | i | i | i | 41 | i
Cc1cc(N2CCN(C)CC2)nc2ccc(NC(=S)N3CCCCCC3)cc12 | i | i | ? | i | i | i
SMILES | NS1 inh | Pf growth 96h | Pf growth 48h | Shiga toxin inh | CHX counter | Giardia FBPA inh
O=C(CSc1ccccn1)Nc1cccc([N+](=O)[O-])c1 | nt | i | i | 34 | 32 | i
Cc1cc(=O)c(C(=O)O)nn1-c1ccccc1F | i | i | i | i | i | i
COc1ccc(-c2nc3cnc(OC)nc3n(-c3ccc(OC)cc3)c2=O)cc1 | nt | nt | nt | nt | nt | i
Cc1c(C(=O)O)oc2ccc3c(c12)C(O)CC(C)(C)O3 (centres undefined) | i | 4.7µM | i | i | i | i
Cc1cccc(NC(=S)N2CCN(S(=O)(=O)c3cccc(F)c3)CC2)c1 | nt | ? | 13.1µM | i | i | i
Cc1occc1-c1nnc(SCC(=O)Nc2nc(C(C)(C)C)cs2)o1 | i | nt | i | 50 | 27 | i
CC(=O)c1c(C)[nH]c(C(=O)NCCC2=CCCCC2)c1C | i | ? | nt | 105.2 | 49.0 | i
Cc1ccc(NC(=O)CSc2nncn2N)cc1C | i | ? | i | i | i | i
COC(=O)C1CC(=O)N(c2ccc(C)cc2)C1 (centres undefined) | i | i | i | i | i | i
O=S(=O)(NC1CCCCC1Nc1ccc(Cl)cc1)c1ccccc1 (centres undefined) | i | i | i | i | i | i
CCN(CC)CCN1C(=O)c2ccccc2NC1c1ccc(C)cc1 (centres undefined) | i | nt | 1.65µM | i | i | i
O=[N+]([O-])c1ccc2ccn(C3OCC(O)C(O)C3O)c2c1 (centres undefined) | i | i | i | i | i | i
CN(Cc1cccnc1)C(=O)c1ccc(Cl)c(NS(=O)(=O)c2ccc(F)cc2)c1 | nt | i | ? | nt | nt | nt
Cc1ccc2cc(C#N)c(SCC(=O)NCC3CCCO3)nc2c1 (centres undefined) | i | i | i | i | i | i
CC(C)OCCCNC(=O)c1ccc(NC(=O)C2=CSCCO2)cc1 | i | i | i | i | i | nt
COc1cccc(N2C(=O)NC(=O)/C(=C/c3ccc4c(c3)Cc3ccccc3-4)C2=O)c1 | nt | i | i | i | 19 | i
CN(C)N1C(N)=C(C#N)C(c2ccc(Br)cc2)C2=C1CC(C)(C)CC2=O (centres undefined) | i | i | i[0.00184 µM] | i | i | i
COc1cc(-c2cc(C(=O)Nc3ccc(S(=O)(=O)NCc4ccco4)cc3)c3ccccc3n2)cc(OC)c1OC | i | 17µM | 10µM | i | i | i
COc1ccc2cc(CN(CCc3ccccc3)Cc3nnnn3Cc3ccco3)c(=O)[nH]c2c1 | i | i | 6.57µM | i | i | i
COc1ccc(CCNC(=O)c2nn(C)c3c2CS(=O)(=O)c2ccccc2-3)cc1OC | i | i | i | i | i | i
CCC(=O)O[C@@]1(C(=O)SCF)[C@@H](C)C[C@H]2[C@@H]3C[C@@H](F)C4=CC(=O)C=C[C@@]4(C)[C@]3(F)[C@@H](O)C[C@]21C | nt | 4.1µM | 5.7µM | nt | nt | i
COc1cc2c(ccc3cc(OC)c(OC)c(O)c32)cc1O | i | i | ? | i | i | i
Cc1cccc(NS(=O)(=O)c2cccc(C(=O)N3CCCC3)c2)c1 | nt | i | i | nt | nt | nt
CCCCCCCCn1cnc2c(N)c(C)c(C)cc21 | i | ? | ? | i | i | i
O=C(Nc1ccc2sccc2c1)c1cccc(N2C(=O)CCC2=O)c1 | i | i | i | 91.7 | 37.2 | i
SMILES | NS1 inh | Pf growth 96h | Pf growth 48h | Shiga toxin inh | CHX counter | Giardia FBPA inh
COC(=O)c1cn(-c2ccccc2)nc1-c1ccccc1 | i | i | nt | i | i | i
Cc1ccc(C)c(N2CCN(C(=O)C34CC5CC(C3)CC(n3nnc(C)n3)(C5)C4)CC2)c1 | i | ? | 10.4µM | i | i | i
c1ccc(CCNc2nc(-c3cccnc3)cs2)cc1 | i | ? | ? | 40 | 62 | i
Cc1c(-c2ccccc2)[nH]n2c(=O)c3c(nc12)CCCC3 | i | ? | ? | 44.0 | 28.6 | i
CCN(CC)c1ccc(NC(=O)CSc2nc3ccccc3c(=O)n2-c2cc(S(=O)(=O)N(C)C)ccc2C)cc1 | ? | ? | 8.3µM | i | i | i
COc1ccc(C2/C=C\CN(C(=O)OCC3c4ccccc4-c4ccccc43)CC(=O)N2Cc2cccc(F)c2)cc1 (centres undefined) | nt | nt | nt | i | i | i
